# In paper PMC7862700, “An all-to-all approach to the identification of sequence-specific readers for epigenetic DNA modifications on cytosine”:
# Legend:
# Experiment in all cases: DAPPL (digital affinity profiling via proximity ligation, sequencing); 10 mM Tris-HCl pH 7.5, 50 mM NaCl, 1 mM DTT, 4% glycerol, room temperature, 30 min; GST-TFs on glutathione beads, 16-mer random dsDNA library, 0.1% formaldehyde crosslink after washing; high values mean tight binding
# FLI1 = molecular target: T1, FLI1 (Homo sapiens, UniProt Q01543 1-452); conditions: protein: recombinant; tags: N-terminal GST; dsDNA, one strand shown
# T1 sequence: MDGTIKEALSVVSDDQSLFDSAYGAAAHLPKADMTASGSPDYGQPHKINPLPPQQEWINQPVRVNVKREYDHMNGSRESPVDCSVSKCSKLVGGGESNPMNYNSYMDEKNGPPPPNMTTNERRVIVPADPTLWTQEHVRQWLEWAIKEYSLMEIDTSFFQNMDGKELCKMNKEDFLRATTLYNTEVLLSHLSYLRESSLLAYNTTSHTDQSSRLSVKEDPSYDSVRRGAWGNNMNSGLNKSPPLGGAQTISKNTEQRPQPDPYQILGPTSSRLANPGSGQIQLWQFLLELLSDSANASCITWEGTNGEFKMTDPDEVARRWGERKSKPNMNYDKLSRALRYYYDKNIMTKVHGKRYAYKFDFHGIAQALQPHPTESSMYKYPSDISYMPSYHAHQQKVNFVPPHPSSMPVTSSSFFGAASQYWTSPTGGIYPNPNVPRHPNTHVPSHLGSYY
# Summary of the method: (§1)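 Human transcription factors were made in yeast as GST fusions, captured on glutathione beads and barcoded with DNA. With a tag-only sample included, the pool was incubated with 200 nmole of a random double-stranded 16-mer DNA library in Tris/NaCl/DTT/glycerol buffer at room temperature for 30 min, then crosslinked with 0.1% formaldehyde after washing, ligated by proximity, amplified and sequenced. For binding signal, each hexamer's read frequency for a factor is divided by its frequency for the tag-only sample.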
# ELK1 = molecular target: T2, ELK1 (Homo sapiens, UniProt P19419 1-428); conditions: protein: recombinant; tags: N-terminal GST; dsDNA, one strand shown
# T2 sequence: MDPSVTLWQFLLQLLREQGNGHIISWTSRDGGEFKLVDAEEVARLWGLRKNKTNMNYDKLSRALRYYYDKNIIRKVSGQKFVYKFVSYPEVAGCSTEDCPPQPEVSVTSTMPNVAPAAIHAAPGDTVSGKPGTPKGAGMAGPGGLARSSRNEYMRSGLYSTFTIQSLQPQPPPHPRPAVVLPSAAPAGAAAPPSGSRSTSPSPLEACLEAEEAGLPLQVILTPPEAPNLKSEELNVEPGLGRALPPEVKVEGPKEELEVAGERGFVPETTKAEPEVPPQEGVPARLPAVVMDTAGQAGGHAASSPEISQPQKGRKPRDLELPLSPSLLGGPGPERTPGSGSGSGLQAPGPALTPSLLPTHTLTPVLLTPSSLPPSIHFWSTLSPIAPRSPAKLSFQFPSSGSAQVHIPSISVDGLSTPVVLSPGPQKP
# Summary of the method: as §1
# GABPA = molecular target: T3, GABPA (Homo sapiens, UniProt Q06546 1-454); conditions: protein: recombinant; tags: N-terminal GST; dsDNA, one strand shown
# T3 sequence: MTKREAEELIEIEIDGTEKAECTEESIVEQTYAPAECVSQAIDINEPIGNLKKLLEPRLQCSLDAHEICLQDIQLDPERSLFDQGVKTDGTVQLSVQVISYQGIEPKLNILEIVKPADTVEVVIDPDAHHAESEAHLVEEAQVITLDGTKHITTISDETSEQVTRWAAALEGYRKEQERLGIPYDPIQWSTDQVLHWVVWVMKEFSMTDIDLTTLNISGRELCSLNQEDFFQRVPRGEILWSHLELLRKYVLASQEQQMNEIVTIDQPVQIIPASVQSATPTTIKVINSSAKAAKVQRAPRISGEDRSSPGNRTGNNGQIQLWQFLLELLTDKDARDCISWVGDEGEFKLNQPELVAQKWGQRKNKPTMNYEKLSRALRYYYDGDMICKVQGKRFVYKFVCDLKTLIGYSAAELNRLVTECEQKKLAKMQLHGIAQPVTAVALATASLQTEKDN
# Summary of the method: as §1
# ERG = molecular target: T4, ERG (Homo sapiens, UniProt P11308 1-479); conditions: protein: recombinant; tags: N-terminal GST; dsDNA, one strand shown
# T4 sequence: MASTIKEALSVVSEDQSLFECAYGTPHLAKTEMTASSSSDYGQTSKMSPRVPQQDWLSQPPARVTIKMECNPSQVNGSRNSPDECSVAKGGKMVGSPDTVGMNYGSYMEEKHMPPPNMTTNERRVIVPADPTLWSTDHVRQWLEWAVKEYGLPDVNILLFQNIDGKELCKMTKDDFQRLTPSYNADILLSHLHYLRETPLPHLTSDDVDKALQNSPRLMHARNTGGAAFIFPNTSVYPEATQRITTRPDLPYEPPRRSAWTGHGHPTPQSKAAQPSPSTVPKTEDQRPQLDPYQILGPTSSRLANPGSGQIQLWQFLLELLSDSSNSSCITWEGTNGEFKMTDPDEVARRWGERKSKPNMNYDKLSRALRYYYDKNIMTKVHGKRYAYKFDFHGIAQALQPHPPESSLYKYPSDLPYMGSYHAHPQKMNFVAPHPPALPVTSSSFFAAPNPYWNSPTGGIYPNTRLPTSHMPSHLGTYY
# Summary of the method: as §1
# ELF1 = ELF1 (Homo sapiens, UniProt P32519 1-619); conditions: protein: recombinant; tags: N-terminal GST; dsDNA, one strand shown
# Summary of the method: as §1
# EHF = molecular target: T5, EHF (Homo sapiens, UniProt Q9NZC4 1-300); conditions: protein: recombinant; tags: N-terminal GST; dsDNA, one strand shown
# T5 sequence: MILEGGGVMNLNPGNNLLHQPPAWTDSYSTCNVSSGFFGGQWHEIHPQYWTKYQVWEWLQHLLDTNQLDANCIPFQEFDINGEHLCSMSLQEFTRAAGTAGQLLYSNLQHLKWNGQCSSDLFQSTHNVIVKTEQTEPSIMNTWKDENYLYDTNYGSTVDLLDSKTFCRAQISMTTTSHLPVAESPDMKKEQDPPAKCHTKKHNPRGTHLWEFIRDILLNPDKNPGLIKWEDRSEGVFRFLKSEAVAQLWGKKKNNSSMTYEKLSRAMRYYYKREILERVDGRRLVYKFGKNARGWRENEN
# Summary of the method: as §1
# SPI1 = SPI1 (Homo sapiens, UniProt P17947 1-270); conditions: protein: recombinant; tags: N-terminal GST; dsDNA, one strand shown
# Summary of the method: as §1
# SPIB = SPIB (Homo sapiens, UniProt Q01892 1-262); conditions: protein: recombinant; tags: N-terminal GST; dsDNA, one strand shown
# Summary of the method: as §1
# ELK3 = molecular target: T6, ELK3 (Homo sapiens, UniProt P41970 1-407); conditions: protein: recombinant; tags: N-terminal GST; dsDNA, one strand shown
# T6 sequence: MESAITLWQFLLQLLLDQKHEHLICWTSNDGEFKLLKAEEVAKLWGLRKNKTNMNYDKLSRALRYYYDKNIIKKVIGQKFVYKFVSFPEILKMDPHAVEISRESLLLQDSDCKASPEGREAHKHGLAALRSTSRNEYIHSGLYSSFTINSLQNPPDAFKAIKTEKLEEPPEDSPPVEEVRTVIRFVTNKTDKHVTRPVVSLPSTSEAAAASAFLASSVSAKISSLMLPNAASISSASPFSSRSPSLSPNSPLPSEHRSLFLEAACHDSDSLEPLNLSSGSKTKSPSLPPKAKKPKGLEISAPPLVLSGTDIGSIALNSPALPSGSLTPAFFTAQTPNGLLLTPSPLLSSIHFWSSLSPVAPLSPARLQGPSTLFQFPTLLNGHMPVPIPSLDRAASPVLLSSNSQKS
# Summary of the method: as §1
# FEV = molecular target: T7, FEV (Homo sapiens, UniProt Q99581 1-238); conditions: protein: recombinant; tags: N-terminal GST; dsDNA, one strand shown
# T7 sequence: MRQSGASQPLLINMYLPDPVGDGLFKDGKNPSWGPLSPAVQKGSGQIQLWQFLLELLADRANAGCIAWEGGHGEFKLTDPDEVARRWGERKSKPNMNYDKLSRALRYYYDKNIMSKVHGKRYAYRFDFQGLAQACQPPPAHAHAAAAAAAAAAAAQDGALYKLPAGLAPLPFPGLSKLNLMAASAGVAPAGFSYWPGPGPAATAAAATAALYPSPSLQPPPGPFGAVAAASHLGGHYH
# Summary of the method: as §1
# ETV5 = ETV5 (Homo sapiens, UniProt P41161 1-510); conditions: protein: recombinant; tags: N-terminal GST; dsDNA, one strand shown
# Summary of the method: as §1
# HSF1 = HSF1 (Homo sapiens, UniProt Q00613 1-529); conditions: protein: recombinant; tags: N-terminal GST; chain copies: 3; dsDNA, one strand shown
# Summary of the method: as §1
# SPIC = molecular target: T8, SPIC (Homo sapiens, UniProt Q8N5J4 1-248); conditions: protein: recombinant; tags: N-terminal GST; dsDNA, one strand shown
# T8 sequence: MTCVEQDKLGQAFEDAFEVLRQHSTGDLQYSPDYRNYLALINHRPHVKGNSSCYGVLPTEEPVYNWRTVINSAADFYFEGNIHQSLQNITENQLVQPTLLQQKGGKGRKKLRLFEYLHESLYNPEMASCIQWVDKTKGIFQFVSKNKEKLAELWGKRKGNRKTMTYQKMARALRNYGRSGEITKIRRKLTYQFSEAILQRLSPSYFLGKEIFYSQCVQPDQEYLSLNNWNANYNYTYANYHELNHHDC
# Summary of the method: as §1
# ELF4 = ELF4 (Homo sapiens, UniProt Q99607 1-663); conditions: protein: recombinant; tags: N-terminal GST; dsDNA, one strand shown
# Summary of the method: as §1
# ELK4 = molecular target: T9, ELK4 (Homo sapiens, UniProt P28324-2 1-405); conditions: protein: recombinant; tags: N-terminal GST; dsDNA, one strand shown
# T9 sequence: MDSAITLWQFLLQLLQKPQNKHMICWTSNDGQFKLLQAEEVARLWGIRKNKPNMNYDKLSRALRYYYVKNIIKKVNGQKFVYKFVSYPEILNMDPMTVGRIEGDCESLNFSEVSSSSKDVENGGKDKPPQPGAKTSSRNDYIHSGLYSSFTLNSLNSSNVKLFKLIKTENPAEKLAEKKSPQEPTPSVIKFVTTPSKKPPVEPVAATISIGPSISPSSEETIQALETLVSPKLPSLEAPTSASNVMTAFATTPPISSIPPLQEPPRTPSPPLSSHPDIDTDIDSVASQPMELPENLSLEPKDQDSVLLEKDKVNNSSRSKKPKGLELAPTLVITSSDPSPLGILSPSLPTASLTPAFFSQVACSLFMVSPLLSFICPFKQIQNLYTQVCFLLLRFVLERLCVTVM
# Summary of the method: as §1
# ETV2 = molecular target: T10, ETV2 (Homo sapiens, UniProt O00321 1-342); conditions: protein: recombinant; tags: N-terminal GST; dsDNA, one strand shown
# T10 sequence: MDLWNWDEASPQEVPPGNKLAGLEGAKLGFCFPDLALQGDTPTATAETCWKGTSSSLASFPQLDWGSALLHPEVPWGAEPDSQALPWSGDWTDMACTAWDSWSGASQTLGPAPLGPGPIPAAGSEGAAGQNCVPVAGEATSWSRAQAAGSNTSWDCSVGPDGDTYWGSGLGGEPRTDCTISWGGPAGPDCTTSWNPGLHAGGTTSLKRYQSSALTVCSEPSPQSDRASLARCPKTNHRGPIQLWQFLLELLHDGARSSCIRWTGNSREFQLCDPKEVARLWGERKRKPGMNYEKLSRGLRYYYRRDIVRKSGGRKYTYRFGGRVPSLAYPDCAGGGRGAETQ
# Summary of the method: as §1
# ELF3 = molecular target: T11, ELF3 (Homo sapiens, UniProt P78545 1-371); conditions: protein: recombinant; tags: N-terminal GST; dsDNA, one strand shown
# T11 sequence: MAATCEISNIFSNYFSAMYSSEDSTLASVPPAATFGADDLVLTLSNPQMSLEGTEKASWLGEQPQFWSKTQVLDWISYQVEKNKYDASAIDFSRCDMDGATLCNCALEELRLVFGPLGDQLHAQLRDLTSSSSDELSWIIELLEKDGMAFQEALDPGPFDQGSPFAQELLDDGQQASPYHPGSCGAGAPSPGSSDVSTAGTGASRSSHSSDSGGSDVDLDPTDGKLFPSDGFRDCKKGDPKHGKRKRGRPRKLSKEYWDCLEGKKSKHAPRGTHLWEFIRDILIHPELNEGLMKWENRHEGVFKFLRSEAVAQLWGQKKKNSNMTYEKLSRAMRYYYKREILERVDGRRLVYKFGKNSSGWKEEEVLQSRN
# Summary of the method: as §1
# CRX = CRX (Homo sapiens, UniProt O43186 1-299); conditions: protein: recombinant; tags: N-terminal GST; dsDNA, one strand shown
# Summary of the method: as §1
# ETV1 = ETV1 (Homo sapiens, UniProt P50549 1-477); conditions: protein: recombinant; tags: N-terminal GST; dsDNA, one strand shown
# Summary of the method: as §1
# ETV5, sequence (P41161 whole entry): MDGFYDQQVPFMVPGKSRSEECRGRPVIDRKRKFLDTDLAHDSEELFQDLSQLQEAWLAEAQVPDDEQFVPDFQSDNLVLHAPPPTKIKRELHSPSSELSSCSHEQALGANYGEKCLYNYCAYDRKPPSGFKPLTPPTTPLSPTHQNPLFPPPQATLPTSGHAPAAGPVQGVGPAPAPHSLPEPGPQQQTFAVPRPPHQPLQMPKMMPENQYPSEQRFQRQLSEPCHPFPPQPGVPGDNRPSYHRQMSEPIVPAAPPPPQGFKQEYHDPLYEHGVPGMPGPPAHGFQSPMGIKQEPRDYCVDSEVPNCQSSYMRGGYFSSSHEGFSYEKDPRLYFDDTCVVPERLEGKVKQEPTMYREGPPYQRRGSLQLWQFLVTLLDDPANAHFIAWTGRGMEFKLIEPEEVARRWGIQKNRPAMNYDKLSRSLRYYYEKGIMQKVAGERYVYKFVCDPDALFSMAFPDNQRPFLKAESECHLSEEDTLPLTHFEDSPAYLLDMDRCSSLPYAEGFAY
# SPIB, sequence (Q01892 whole entry): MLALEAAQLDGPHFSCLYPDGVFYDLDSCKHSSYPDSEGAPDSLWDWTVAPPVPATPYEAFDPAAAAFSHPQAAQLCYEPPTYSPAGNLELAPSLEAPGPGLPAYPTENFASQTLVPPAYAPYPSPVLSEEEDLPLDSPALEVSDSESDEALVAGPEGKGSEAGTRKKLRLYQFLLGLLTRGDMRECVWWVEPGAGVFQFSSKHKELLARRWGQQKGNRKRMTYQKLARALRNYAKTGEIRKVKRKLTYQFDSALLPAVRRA
# CRX, sequence (O43186 whole entry): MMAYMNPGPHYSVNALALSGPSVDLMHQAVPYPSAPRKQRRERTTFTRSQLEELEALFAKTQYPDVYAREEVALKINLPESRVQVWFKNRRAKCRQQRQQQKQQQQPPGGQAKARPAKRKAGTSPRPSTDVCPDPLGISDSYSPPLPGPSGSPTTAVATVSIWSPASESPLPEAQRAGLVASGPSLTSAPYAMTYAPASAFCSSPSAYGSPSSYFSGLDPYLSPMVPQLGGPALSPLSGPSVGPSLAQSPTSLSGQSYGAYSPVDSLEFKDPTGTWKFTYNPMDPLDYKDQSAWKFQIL
# ELF4, sequence (Q99607 whole entry): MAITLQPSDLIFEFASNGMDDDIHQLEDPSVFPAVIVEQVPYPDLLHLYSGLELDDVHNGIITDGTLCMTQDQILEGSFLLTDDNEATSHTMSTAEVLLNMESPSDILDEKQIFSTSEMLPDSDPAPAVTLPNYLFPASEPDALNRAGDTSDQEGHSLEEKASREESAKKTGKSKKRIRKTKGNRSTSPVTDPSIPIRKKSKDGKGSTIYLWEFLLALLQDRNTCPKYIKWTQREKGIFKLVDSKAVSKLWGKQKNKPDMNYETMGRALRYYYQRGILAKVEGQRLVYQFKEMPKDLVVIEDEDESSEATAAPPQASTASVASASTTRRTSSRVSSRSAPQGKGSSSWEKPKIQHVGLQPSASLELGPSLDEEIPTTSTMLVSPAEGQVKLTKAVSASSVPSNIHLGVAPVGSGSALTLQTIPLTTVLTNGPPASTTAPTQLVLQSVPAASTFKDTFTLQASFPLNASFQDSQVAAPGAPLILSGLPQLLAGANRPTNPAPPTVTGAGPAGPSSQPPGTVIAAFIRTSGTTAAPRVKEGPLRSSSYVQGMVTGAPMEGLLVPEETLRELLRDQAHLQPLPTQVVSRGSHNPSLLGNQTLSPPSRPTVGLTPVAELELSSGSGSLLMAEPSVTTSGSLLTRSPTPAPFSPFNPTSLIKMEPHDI
# ETV1, sequence (P50549 whole entry): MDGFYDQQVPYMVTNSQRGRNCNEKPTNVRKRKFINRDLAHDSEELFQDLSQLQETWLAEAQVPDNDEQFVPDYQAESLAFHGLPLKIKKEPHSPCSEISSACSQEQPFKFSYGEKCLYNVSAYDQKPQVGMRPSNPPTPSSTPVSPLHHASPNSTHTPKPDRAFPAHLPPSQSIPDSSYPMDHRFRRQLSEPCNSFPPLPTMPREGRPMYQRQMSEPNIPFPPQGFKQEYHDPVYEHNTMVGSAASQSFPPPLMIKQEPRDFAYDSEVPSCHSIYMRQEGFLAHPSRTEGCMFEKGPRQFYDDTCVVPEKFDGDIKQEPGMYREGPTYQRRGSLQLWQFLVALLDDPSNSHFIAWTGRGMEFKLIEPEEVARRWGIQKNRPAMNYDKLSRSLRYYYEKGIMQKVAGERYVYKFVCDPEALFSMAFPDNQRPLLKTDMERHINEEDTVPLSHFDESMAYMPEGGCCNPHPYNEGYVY
# HSF1, sequence (Q00613 whole entry): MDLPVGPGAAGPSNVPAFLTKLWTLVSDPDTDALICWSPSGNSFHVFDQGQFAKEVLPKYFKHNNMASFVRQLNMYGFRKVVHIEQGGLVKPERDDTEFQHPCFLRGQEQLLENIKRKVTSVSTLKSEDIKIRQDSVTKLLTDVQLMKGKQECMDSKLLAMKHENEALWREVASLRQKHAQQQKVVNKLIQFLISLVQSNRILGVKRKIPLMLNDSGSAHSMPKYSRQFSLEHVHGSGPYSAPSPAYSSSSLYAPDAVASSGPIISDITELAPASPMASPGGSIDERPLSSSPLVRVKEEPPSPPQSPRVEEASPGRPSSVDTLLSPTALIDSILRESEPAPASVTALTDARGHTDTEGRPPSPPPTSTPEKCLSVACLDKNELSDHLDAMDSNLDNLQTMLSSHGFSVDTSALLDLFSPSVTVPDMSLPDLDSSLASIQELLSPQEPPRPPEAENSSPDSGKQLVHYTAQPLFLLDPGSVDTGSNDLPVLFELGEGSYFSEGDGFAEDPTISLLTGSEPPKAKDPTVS
# ELF1, sequence (P32519 whole entry): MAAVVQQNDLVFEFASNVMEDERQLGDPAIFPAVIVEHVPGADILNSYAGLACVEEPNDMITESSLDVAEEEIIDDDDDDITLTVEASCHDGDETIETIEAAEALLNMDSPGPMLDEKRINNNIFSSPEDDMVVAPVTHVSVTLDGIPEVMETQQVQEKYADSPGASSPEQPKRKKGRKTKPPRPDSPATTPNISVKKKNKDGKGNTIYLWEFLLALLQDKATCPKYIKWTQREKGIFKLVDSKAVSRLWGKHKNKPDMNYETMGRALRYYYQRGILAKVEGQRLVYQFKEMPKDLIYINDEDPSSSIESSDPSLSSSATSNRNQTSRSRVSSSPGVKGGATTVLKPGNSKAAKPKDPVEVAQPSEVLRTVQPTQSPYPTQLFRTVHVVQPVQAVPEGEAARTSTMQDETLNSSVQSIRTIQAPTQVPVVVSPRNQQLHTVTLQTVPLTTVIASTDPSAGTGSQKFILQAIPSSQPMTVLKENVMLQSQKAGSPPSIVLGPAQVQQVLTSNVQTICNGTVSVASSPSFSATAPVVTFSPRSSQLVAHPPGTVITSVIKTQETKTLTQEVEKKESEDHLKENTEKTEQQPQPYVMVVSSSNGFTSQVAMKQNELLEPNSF
sequence,measurement,setting,value
CTACGA,binding signal,FLI1,"1.16 fold enrichment (6-mer frequency, TF over GST control)"
same,binding signal,ELK1,"1.24 fold enrichment (6-mer frequency, TF over GST control)"
same,binding signal,GABPA,"1.29 fold enrichment (6-mer frequency, TF over GST control)"
same,binding signal,ERG,"1.2 fold enrichment (6-mer frequency, TF over GST control)"
same,binding signal,ELF1,"1.27 fold enrichment (6-mer frequency, TF over GST control)"
same,binding signal,EHF,"1.25 fold enrichment (6-mer frequency, TF over GST control)"
same,binding signal,SPI1,"1.14 fold enrichment (6-mer frequency, TF over GST control)"
same,binding signal,SPIB,"1.23 fold enrichment (6-mer frequency, TF over GST control)"
same,binding signal,ELK3,"1.33 fold enrichment (6-mer frequency, TF over GST control)"
same,binding signal,FEV,"1.34 fold enrichment (6-mer frequency, TF over GST control)"
same,binding signal,ETV5,"1.2 fold enrichment (6-mer frequency, TF over GST control)"
same,binding signal,HSF1,"1.25 fold enrichment (6-mer frequency, TF over GST control)"
same,binding signal,SPIC,"1.17 fold enrichment (6-mer frequency, TF over GST control)"
same,binding signal,ELF4,"1.24 fold enrichment (6-mer frequency, TF over GST control)"
same,binding signal,ELK4,"1.22 fold enrichment (6-mer frequency, TF over GST control)"
same,binding signal,ETV2,"1.47 fold enrichment (6-mer frequency, TF over GST control)"
same,binding signal,ELF3,"1.5 fold enrichment (6-mer frequency, TF over GST control)"
same,binding signal,CRX,"1.21 fold enrichment (6-mer frequency, TF over GST control)"
same,binding signal,ETV1,"1.19 fold enrichment (6-mer frequency, TF over GST control)"
